A selection: hits, their analogues and other compounds. The true share with any hit is near 3.6%.
Anthrax LF prot: blocks Bacillus anthracis lethal factor protease; multiplex microsphere protease cleavage assay, LF; P15917; inhibition, % at 10 µM; hit rate 0.12% among 360,000; note: plate controls were buffer without enzyme for full effect and enzyme alone for no effect
Autofluor counter: compound fluorescence in toxin protease inhibitor counterscreen | compound autofluorescence counterscreen, microsphere flow cytometry; hits give high values | fluorescence intensity (no concentration beside the values) | hit rate 3.1% among 360,000; in the data active = fluorescence intensity above about 16000; inconclusive = no clear call, values can overlap the other calls
SARS 3CLpro inh: SARS-CoV 3CLpro protease inhibition; P0C6X7; recombinant SARS-CoV 3CLpro, quenched FRET peptide cleavage; inhibition, % at 6 µM; hit rate 0.14% among 290,000; in the data active = inhibition above about 12%
BoNT F protease: blocks Botulinum neurotoxin F light chain protease. hit rate 0.22% among 360,000. inhibition, % at 10 µM. Multiplex microsphere protease cleavage assay, flow cytometry; in the data active = inhibition above about 35%, passing the limit was not always enough; inconclusive = no clear call, values can overlap the other calls; note: plate controls were buffer without enzyme for full effect and enzyme alone for no effect
BoNT-A LC inh2: inhibitors of Botulinum neurotoxin A light chain protease; multiplex microsphere protease substrate cleavage, flow cytometry; inhibition, % at 10 µM; hit rate 0.17% among 360,000; AID 588499; note: plate controls were buffer without enzyme for full effect and enzyme alone for no effect
BJeLR viability: kills HRASV12-expressing BJeLR cells | BJeLR (HRASV12) viability, CellTiter-Glo ATP luminescence, 48 h | inhibition, % (test concentration not listed) | hit rate 0.17% among 300,000 | AID 1554; in the data active = inhibition above about 50%; inconclusive = no clear call, values can overlap the other calls
* = called active by the depositor; ? = inconclusive; . = not tested or not shown. Cut-off read from the data, not from the text of the source, unless noted: active = inhibition above about 30%; inconclusive = no clear call, values can overlap the other calls; inactive = below that.

SMILES	Anthrax LF prot	Autofluor counter	SARS 3CLpro inh	BoNT F protease	BoNT-A LC inh2	BJeLR viability
CC(=O)N/C(=C/c1ccc2c(c1)OCO2)C(=O)NCCO	-1	2226	0	11	1	-6
COc1ccc(NC(=O)CN2CCN(Cc3ccc4c(c3)OCO4)CC2)cc1OC	5	4587	-2	3	1	-14
NC(=O)CSc1nnc(-c2ccc(S(=O)(=O)N3CCCC3)cc2)n1Cc1ccco1	0	19668*	-3	3	4	4
O=S(=O)(c1ccc(Br)s1)N1CCN(c2ncccn2)CC1	-4	22792*	-3	3	1	4
CCc1ccc(OCCNC(=O)c2cc(SC)ccc2Cl)cc1	0	23443*	7	-2	0	-2
CC(C)(C)c1ccc(S(=O)(=O)N2CC(=O)Nc3ccccc32)cc1	0	23729*	0	-3	-1	-4
CC(=O)c1ccccc1OCCOCCOCCOc1ccccc1C(C)=O	-7	4307	1	2	0	55*
CCOc1cccc(CNC2CN3CCC2CC3)c1 (stereo unspecified)	-2	16409*	-3	-1	?	5
CN(C(=O)c1ccccc1-c1ncc[nH]1)C1CCCN(Cc2ccccc2F)C1 (stereo unspecified)	2	5563	4	4	2	4
COC(=O)c1sc2ccccc2c1N	-8	5435	2	-5	0	-8
COc1ccc(N2C(=O)CC(N3CCN(c4ccc(S(C)(=O)=O)cc4)CC3)C2=O)cc1 (stereo unspecified)	-1	18815*	0	-1	2	-3
Cn1c(SCCCC(=O)c2ccccc2)nnc1-c1ccncc1	2	19499*	0	2	?	-6
CC(C)CNc1ncnc2c1ncn2[C@H]1CN(Cc2ccc(C(=O)O)cc2)C[C@@H](CO)O1	-2	3818	.	5	0	.
COc1ccc(C(=O)N/C(=C\c2cn(C)c3ccccc23)C(=O)N2CCN(C)CC2)cc1OC	2	4681	0	-2	-2	-5
CCC(=O)Nc1cc(Cl)ccc1C(=O)O	2	19235*	-2	2	?	-1
Cc1ccc(C(CC(=O)N2CCCC2)c2ccccc2)c(O)c1 (stereo unspecified)	-13	4003	-2	-8	-5	5
CCOc1ccc(C2C(C(N)=O)=C(C)Nc3ncnn32)cc1OC (stereo unspecified)	3	3082	-6	8	-3	-3
Cn1cnnc1SCC(=O)Nc1ccc(N2CCCCC2)cc1	-15	3844	.	-23	0	.
COc1ccc(C(=O)NC(=S)NC2CCSC2=O)cc1 (stereo unspecified)	7	2596	-6	8	1	1
Cc1cccc(NC(=O)c2cnc3n(c2=O)CCS3)c1	-4	20823*	2	-2	?	2
CCOc1ccccc1C(=O)N(CN1CCCC1=O)c1cccc(Cl)c1	-5	21571*	0	1	?	-5
Cc1cc(=O)[nH]c(SC/C=C/c2ccccc2)n1	-5	17675*	-4	-8	-7	-2
C/C=C/C(=O)OCC(=O)Nc1cc([N+](=O)[O-])ccc1Cl	-2	2100	1	-2	0	0
O=C(NC1CCCCC1)N1CCN(c2ncccn2)CC1	-3	23207*	-2	5	1	-4
COc1cccc(C2=NOC(C(=O)Nc3cc(OC)c(OC)c(OC)c3)C2)c1 (stereo unspecified)	-4	21270*	-3	-3	-3	2
SMILES	Anthrax LF prot	Autofluor counter	SARS 3CLpro inh	BoNT F protease	BoNT-A LC inh2	BJeLR viability
Cc1nnc(SCC2=C(C(=O)O)N3C(=O)C(NC(=O)c4cccc(F)c4F)C3SC2)s1 (stereo unspecified)	-2	4457	-4	-3	-2	-1
CCN(CCO)c1cc(Cl)nc(SC)n1	-2	24730*	2	-7	-4	14
COC(=O)COc1ccc(S(=O)(=O)NCc2cccnc2)cc1C	1	17503*	-3	10	6	6
Cc1cc(C)n(-c2nc3ccccc3nc2N2CCC(C)CC2)n1	14	22810*	4	5	?	-1
Cc1ccc(-c2nnc(SCc3nc4ccccc4[nH]3)n2Cc2ccco2)cc1	-1	10056	4	-4	0	-11
Cc1c(CN2CCCCC2C)c(=O)n(-c2ccccc2)n1C (stereo unspecified)	4	22027*	-1	1	?	-9
CC(=NCc1cccnc1)c1c(O)n(-c2ccc(Cl)cc2)c(=O)[nH]c1=O	4	5481	-1	2	0	-3
CC(C(=O)N1CCN(c2ccc(Cl)cc2)CC1)c1ncc(C(F)(F)F)cc1Cl (stereo unspecified)	-3	16547*	2	-1	-1	2
CC1(C)Cc2ccccc2-c2nnc(-c3ccccn3)n21	-5	20079*	3	-2	0	2
O=C(COc1ccc(F)cc1Br)NCc1ccccn1	3	3833	0	2	0	-2
COC(=O)Nc1ccc(S(=O)(=O)N2CCN(C)CC2)cc1	-3	3352	-2	7	-1	2
CCOC(=O)c1ccccc1NC(=O)c1ccc(Cl)c(S(=O)(=O)N2CCOCC2)c1	-9	21650*	-1	1	?	.
COc1ccccc1NC(=O)c1ccc(NC(=O)CN2C(=O)CN(C)C2=O)cc1	6	4026	5	-2	0	2
CC(=O)n1cc(Nc2ccccc2C(=O)O)c2ccccc21	1	4917	-2	14	0	1
Cc1cccc(/C(N)=N/OC(=O)CCc2ccccc2)c1	-6	10648	1	-21	-4	-11
CC(NC(=O)c1cc2c(s1)CCCC2)C(C)(C)C (stereo unspecified)	-20	16452*	6	24	20	.
Cc1ccc(NC(=O)NC(=O)N(C(C)C)S(=O)(=O)c2ccc(C)cc2)cc1	-5	5094	4	1	1	-11
Cc1cc(Br)c2c(c1)/C(=C/C(=O)c1cccs1)C(=O)N2	-2	5134	2	-1	-1	3
CCN1C(=O)CC(c2ccco2)Sc2ccccc21 (stereo unspecified)	-4	17133*	-1	-8	-3	-2
Cc1ccc(C)c(CSc2nnc(CCN)o2)c1	2	9821	-2	6	0	-2
COc1ccccc1CNC(=O)C1CCN(Cc2nc(-c3cccc(Cl)c3)oc2C)CC1	-6	7001	2	-4	0	-6
CC1(C)Cc2cccc(OCC(=O)Nc3ccccc3N3CCOCC3)c2O1	-2	16540*	0	2	0	2
CCOC(=O)C(=O)Nc1ccccc1C(=O)NC(C)C	-1	22964*	-2	0	0	6

Source: PubChem BioAssay
